In PubChem BioAssay AID1159580 (chemical genetic matrix, 2015):
Where “and” joins values, the source holds several entries; their conditions need not be identical. Equal entries are not always repeated. Out of some 5,500 compounds screened, about 2,000 (36%) were called active. Another 18% or so got no clear call; they are omitted. Rule as the data show it: active = normalized growth mostly below about 0.91 (no sharp cut-off); inconclusive = no clear call, values can overlap the other calls; inactive = mostly above about 0.92. The list shows a part of the results.

Experiment: chemical genetic growth profiling, strain panel (AID 1159580);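 also: tested at 20 µM; growth read once vehicle control cultures reached saturation at 30 °C; 1 = growth at the plate median or of vehicle wells; lower values mean less growth of the strain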
Conditions: S. cerevisiae deletion strains, growth OD

Measured: normalized growth

CCC(/C=C/[C@@H](C)[C@H]1CCC2C3CC=C4C[C@@H](O)CC[C@]4(C)C3CC[C@@]21C)C(C)C (some centres undefined)
inactive: locus YAL013W, strain DEP1, hits give low values 0.999 | locus YAL021C, strain ccr4, hits give low values 1.02 | locus YAL026C, strain drs2, hits give low values 0.935 | locus YAL030W, strain snc1, hits give low values 0.99 | locus YBL061C, strain skt5, hits give low values 0.997 | locus YBR009C, strain hhf1, hits give low values 0.972 | locus YBR021W, strain FUR4, hits give low values 1.04 | locus YBR023C, strain chs3, hits give low values 0.988 | locus YBR171W, strain sec66, hits give low values 0.985 | locus YBR229C, strain ROT2, hits give low values 0.993 | locus YBR231C, strain swc5, hits give low values 0.988 | locus YBR279W, strain paf1, hits give low values 0.994 | locus YCL011C, strain gbp2, hits give low values 0.968 | locus YCL016C, strain dcc1, hits give low values 1 | locus YCL029C, strain bik1, hits give low values 1 | locus YCL061C, strain MRC1, hits give low values 1.01 | locus YCL069W, strain vba3, hits give low values 0.99 | locus YCR088W, strain abp1, hits give low values 0.994 | locus YDL005C, strain med2, hits give low values 0.983 | locus YDL035C, strain GPR1, hits give low values 1.02 | locus YDL040C, strain nat1, hits give low values 0.987 | locus YDL074C, strain BRE1, hits give low values 0.992 | locus YDL101C, strain DUN1, hits give low values 1.01 | locus YDL185W, strain tfp1, hits give low values 0.986 | locus YDL192W, strain arf1, hits give low values 0.986 | locus YDR001C, strain nth1, hits give low values 0.991 | locus YDR069C, strain doa4, hits give low values 1.01 | locus YDR101C, strain arx1, hits give low values 0.987 | locus YDR137W, strain rgp1, hits give low values 0.931 | locus YDR150W, strain NUM1, hits give low values 1.02 | locus YDR159W, strain sac3, hits give low values 0.959 | locus YDR162C, strain NBP2, hits give low values 1.02 | locus YDR195W, strain ref2 0.963 | locus YDR297W, strain sur2, hits give low values 0.991 | locus YDR318W, strain mcm21, hits give low values 0.987 | locus YDR334W, strain swr1, hits give low values 0.988 | locus YDR335W, strain msn5, hits give low values 0.982 | locus YDR388W, hits give low values 0.989 | locus YDR392W, strain spt3, hits give low values 0.894 | locus YDR502C, strain sam2, hits give low values 0.992 | locus YEL003W, strain gim4, hits give low values 0.982 | locus YEL037C, strain rad23, hits give low values 0.976 | locus YEL061C, strain CIN8 (second series), hits give low values 0.979 | locus YEL061C, strain CIN8, hits give low values 0.999 | locus YER015W, strain faa2, hits give low values 1 | locus YER016W, strain bim1, hits give low values 0.979 | locus YER110C, hits give low values 0.995 | locus YER111C, strain swi4, hits give low values 0.99 | locus YER155C, strain BEM2 (second series), hits give low values 0.993 | locus YER155C, strain BEM2, hits give low values 0.986 | locus YER167W, strain BCK2, hits give low values 0.997 | locus YFR010W, strain ubp6, hits give low values 0.997 | locus YGL078C, strain dbp3, hits give low values 0.991 | locus YGL086W, strain mad1, hits give low values 1.02 | locus YGL167C, strain pmr1, hits give low values 0.975 | locus YGL173C, strain kem1, hits give low values 0.983 | locus YGL227W, strain vid30, hits give low values 0.985 | locus YGL240W, strain doc1, hits give low values 0.998 | locus YGL248W, strain PDE1, hits give low values 1 | locus YGL253W, strain hxk2, hits give low values 0.962 | locus YGR135W, strain pre9, hits give low values 0.989 | locus YGR252W, strain gcn5, hits give low values 0.971 | locus YHR013C, strain ard1, hits give low values 0.957 | locus YHR027C, strain rpn1, hits give low values 0.996 | locus YHR030C, strain SLT2, hits give low values 1 and 0.954 | locus YHR079C, strain IRE1 (second series), hits give low values 0.991 | locus YHR079C, strain IRE1, hits give low values 0.964 | locus YHR094C, strain hxt1, hits give low values 0.995 | locus YHR129C, strain ARP1, hits give low values 0.999 | locus YHR142W, strain chs7, hits give low values 1.02 | locus YHR200W, strain rpn10, hits give low values 0.981 | locus YIL066C, strain RNR3, hits give low values 1 | locus YIL073C, strain SPO22, hits give low values 1 | locus YIL125W, strain kgd1, hits give low values 1.02 | locus YIR030C, strain dcg1, hits give low values 1 | locus YJL092W, strain hpr5, hits give low values 0.998 | locus YJL095W, strain BCK1 (second series), hits give low values 0.997 | locus YJL095W, strain BCK1, hits give low values 1.01 and 0.976 | locus YJL115W, strain asf1, hits give low values 0.993 | locus YJL129C, strain trk1, hits give low values 1.01 | locus YJL134W, strain LCB3, hits give low values 0.997 | locus YJL154C, strain vps35, hits give low values 0.981 | locus YJL164C, strain tpk1, hits give low values 1 | locus YJL166W, strain qcr8, hits give low values 0.981 | locus YJL168C, strain set2, hits give low values 0.997 | locus YJL187C, strain SWE1 (second series), hits give low values 1 | locus YJL187C, strain SWE1, hits give low values 0.993 | locus YJR043C, strain POL32, hits give low values 1.04 | locus YJR066W, strain TOR1, hits give low values 0.929 | locus YKL009W, strain mrt4, hits give low values 1.02 | locus YKL068W, hits give low values 0.994 | locus YKL085W, strain MDH1 (second series), hits give low values 0.993 | locus YKL085W, strain MDH1, hits give low values 0.993 | locus YKL160W, strain elf1, hits give low values 1.04 | locus YKR001C, strain vps1, hits give low values 1.02 | locus YKR026C, strain gcn3, hits give low values 0.984 | locus YKR091W, strain srl3, hits give low values 0.99 | locus YLL001W, strain dnm1, hits give low values 1 | locus YLL026W, hits give low values 1.01 | locus YLL041C, strain sdh2, hits give low values 1 | locus YLR027C, strain aat2, hits give low values 0.984 | locus YLR039C, strain RIC1, hits give low values 0.964 | locus YLR058C, strain SHM2, hits give low values 0.998 | locus YLR102C, strain apc9, hits give low values 0.992 | locus YLR113W, strain HOG1, hits give low values 0.951 | locus YLR221C, strain rsa3, hits give low values 1 | locus YLR258W, strain gsy2, hits give low values 0.991 | locus YLR262C, strain YPT6 (second series), hits give low values 0.917 | locus YLR262C, strain YPT6, hits give low values 1.01 | locus YLR268W, strain sec22, hits give low values 0.987 | locus YLR320W, strain mms22, hits give low values 0.998 | locus YLR330W, strain CHS5, hits give low values 1 | locus YLR342W, strain FKS1 (second series), hits give low values 1.05 | locus YLR342W, strain FKS1, hits give low values 0.986 | locus YLR357W, strain rsc2, hits give low values 1.03 | locus YLR370C, strain arc18, hits give low values 0.988 | locus YLR371W, strain rom2, hits give low values 0.999 | locus YLR384C, strain iki3, hits give low values 0.982 | locus YLR418C, strain cdc73, hits give low values 1.03 | locus YML016C, strain PPZ1, hits give low values 0.991 | locus YML032C, strain rad52, hits give low values 0.994 | locus YML120C, strain ndi1, hits give low values 0.99 | locus YML124C, strain tub3, hits give low values 0.992 | locus YMR058W, strain fet3, hits give low values 0.984 | locus YMR078C, strain ctf18, hits give low values 0.987 | locus YMR125W, strain sto1, hits give low values 0.975 | locus YMR129W, hits give low values 1 | locus YMR205C, strain PFK2, hits give low values 0.981 | locus YMR223W, strain ubp8, hits give low values 0.974 | locus YMR231W, strain pep5, hits give low values 0.99 | locus YMR263W, strain SAP30, hits give low values 1.02 | locus YMR307W, strain GAS1, hits give low values 1.11 | locus YNL067W, strain RPL9B, hits give low values 1.02 | locus YNL071W, strain lat1, hits give low values 0.986 | locus YNL128W, strain TEP1, hits give low values 1 | locus YNL183C, strain NPR1, hits give low values 0.904 | locus YNL209W, strain ssb2, hits give low values 0.993 | locus YNL233W, strain BNI4, hits give low values 1.02 | locus YNL248C, strain rpa49, hits give low values 0.987 | locus YNL250W, strain rad50, hits give low values 0.991 | locus YNL271C, strain bni1, hits give low values 0.99 | locus YNL298W, strain CLA4, hits give low values 1 | locus YNL307C, strain MCK1, hits give low values 1.01 | locus YNL322C, strain KRE1 (second series), hits give low values 0.989 | locus YNL322C, strain KRE1, hits give low values 0.995 | locus YNR049C, strain mso1, hits give low values 0.979 | locus YNR052C, strain pop2, hits give low values 0.983 | locus YOL012C, strain htz1 1.17 | locus YOL147C, strain pex11, hits give low values 0.992 | locus YOR001W, strain rrp6, hits give low values 1.01 | locus YOR061W, strain CKA2, hits give low values 1 | locus YOR069W, strain VPS5, hits give low values 0.992 | locus YOR070C, strain gyp1, hits give low values 0.976 | locus YOR080W, strain dia2, hits give low values 0.989 | locus YOR083W, strain WHI5, hits give low values 1.05 | locus YOR106W, strain vam3, hits give low values 0.999 | locus YOR136W, strain idh2, hits give low values 0.995 | locus YOR144C, strain elg1, hits give low values 0.987 | locus YOR184W, strain ser1, hits give low values 1 | locus YOR231W, strain MKK1, hits give low values 0.984 | locus YOR265W, strain rbl2, hits give low values 0.989 | locus YOR270C, strain vph1, hits give low values 0.909 | locus YOR290C, strain snf2, hits give low values 0.921 | locus YOR316C, strain cot1, hits give low values 0.989 | locus YPL051W, strain arl3, hits give low values 1.01 | locus YPL078C, strain atp4, hits give low values 1.01 | locus YPL106C, strain sse1, hits give low values 0.996 | locus YPL240C, strain hsp82, hits give low values 1.02 | locus YPL256C, strain CLN2, hits give low values 0.962 | locus YPR119W, strain clb2, hits give low values 0.99 | locus YPR141C, strain kar3, hits give low values 0.994 | locus YPR163C, strain tif3, hits give low values 0.997 | locus YPR167C, strain met16, hits give low values 0.992 | strain wtn01, hits give low values 0.996
